Data as given in PubChem BioAssay AID504378 (National Center for Advancing Translational Sciences (NCATS), 2011).
Records with an inconclusive call do not appear. The source made the active and inactive calls. Calls come from the whole dose curve; as a rule, active = well fitted curve in the direction sought with a large enough effect; inconclusive = small, poorly fitted or top-dose-only effect, or another doubt; inactive = no such curve, though single readings can be large or run the other way.

Test: qHTS Assay for Compounds Blocking the Interaction Between CBF-beta and RUNX1 for the Treatment of Acute Myeloid Leukemia: SAR for Probe with Orthogonal Assay
Settings: ME-1 cells viability, ATPlite luminescence, 48 h; series mostly up to 82.4 µM; activity change, negative = inhibition: at the top concentration
Excerpt: NIH Chemical Genomics Center [NCGC] NIH Molecular Libraries Probe Production centers Network [MLPCN] MLPCN Grant: X01MH083259-01 Assay Submitter (PI): Paul Liu NCGC Assay Overview: Core Binding Factor (CBF) abnormalities are associated with 20-25% of all acute myeloid leukemias (AML), of which 5-10% are further sub classified as acute myelomonocytic leukemia with eosinophilia, also known as M4Eo in the FAB classification scheme. This subtype of leukemia is usually associated with chromosome 16 inversion (p13:q22). Chromosome 16 inversion results in formation of the fusion oncogene CBFB-MYH11, which encodes the fusion protein CBF-beta-SMMHC. […] It has been hypothesized that the interference of CBF-beta and RUNX1 binding could have therapeutic implications for patients with CBF mediated leukemias. We developed a CBF-beta and RUNX1 binding assay in AlphaScreenTM format and optimized it for high throughput screening to search for inhibitors. The goal of this project is to screen MLPCN's compound collection (MLSMR) for identifying the inhibitors of the interaction between CBF-beta and RUNX1 proteins as research probes. If these probes work well in the animal models, the ultimate goal of this project is to development a new drug treatment for this disease. This assay can not be used to assess how apparent inhibitors interfere with protein binding, and whether inhibitors specifically bind to either protein. Disruption of this protein-protein interaction, through any mechanism, is the intended target activity. The present data set was run to confirm the activity of hits from the primary screen using an orthogonal assay technology for measuring protein-protein interaction disruption.
NCGC Assay protocol: ME-1 suspension cells were grown in T225 flasks to 80% density under a standard cell culture condition (ATCC) using Dulbecco's Modified Eagle Medium (DMEM) + 10% fetal bovine serum, harvested in OPTI-MEM (phenol free) + 10% FBS. Seeded at 500 cells/well in 5uL medium into 1536-well white solid-bottom plates using Multidrop Combi dispenser, and incubated the plates at 37 C with 5% CO2 and 95% humidity for 2 hours prior to pinning compound. Subsequently, 23 nL/well compound solutions or DMSO controls were dispensed to the assay plates via a pintool workstation. Plates were then transferred to 37 C with 5% CO2 and 95% humidity for 48 hours, and then ATP content was measured following the addition of 4uL/well of ATPlite reagent and a 20 min incubation on a ViewLux plate reader. Keywords: MLSMR, MLPCN, NIH Roadmap, qHTS, NCGC, Core binding factor, CBF, CBF-beta, Acute myeloid leukemia

| Structure (SMILES) | activity change, negative = inhibition | outcome |
| --- | --- | --- |
| NC(=O)C[C@H](N)C(=O)Nc1ccc(Cl)cc1C(=O)c1ccc[nH]1 | -25.5% (inactive) |  |
| N[C@H](C(=O)Nc1ccc(Cl)cc1C(=O)c1ccc[nH]1)c1ccccc1 | -6.2% (inactive) |  |
| C[C@@H](N)C(=O)Nc1ccc(Cl)cc1C(=O)c1ccc[nH]1 | 6.1% (inactive) |  |
| N[C@@H](Cc1ccccc1)C(=O)Nc1ccc(Cl)cc1C(=O)c1ccc[nH]1 | 3.46% (inactive) |  |
| N[C@@H](CC(=O)O)C(=O)Nc1ccc(Cl)cc1C(=O)c1ccc[nH]1 | -15% (inactive) |  |
| NCCCC[C@H](N)C(=O)Nc1ccc(Cl)cc1C(=O)c1ccc[nH]1 | -3.67% (inactive) |  |
| N[C@H](Cc1ccccc1)C(=O)Nc1ccc(Cl)cc1C(=O)c1ccc[nH]1 | -12.2% (inactive) |  |
| NCCCC(=O)Nc1ccc(Cl)cc1C(=O)c1ccc[nH]1 | -11% (inactive) |  |
| NC(N)=NCCC[C@H](N)C(=O)Nc1ccc(Cl)cc1C(=O)c1ccc[nH]1 | 7.87% (inactive) |  |
| Nc1ccc(Cl)cc1C(=O)c1ccc[nH]1 | 1.45% (inactive) |  |
| C[C@H](N)C(=O)Nc1ccc(Cl)cc1C(=O)c1ccc[nH]1 | -17.6% (inactive) |  |
| CN(C)CC(=O)Nc1ccc(Cl)cc1C(=O)c1ccc[nH]1 | -14.1% (inactive) |  |
| N[C@@H](CCC(=O)O)C(=O)Nc1ccc(Cl)cc1C(=O)c1ccc[nH]1 | -16.9% (inactive) |  |
| CC(C)[C@H](N)C(=O)Nc1ccc(Cl)cc1C(=O)c1ccc[nH]1 | -7.1% (inactive) |  |
| CCC(=O)Nc1ccc(Cl)cc1C(=O)c1ccc[nH]1 | 1.35% (inactive) |  |
| NCCCCC(=O)Nc1ccc(Cl)cc1C(=O)c1ccc[nH]1 | -42.2% (inactive) |  |
| NCCC(=O)Nc1ccc(Cl)cc1C(=O)c1ccc[nH]1 | 3.25% (inactive) |  |
| CCc1sc(N)nc1-c1ccc(OC)cc1 | 6.57% [at 41 µM] (inactive) |  |
| CC(C)(N)C(=O)Nc1ccc(Cl)cc1C(=O)c1ccc[nH]1 | 0.648% (inactive) |  |
| CNCc1nc(-c2ccc[nH]2)c2cc(Cl)ccc2n1 | 28% (inactive) |  |
| O=C(c1ccc[nH]1)c1cc(Cl)ccc1NC(=O)[C@@H]1CCCN1 | 21.2% (inactive) |  |
| CNCC(=O)Nc1ccc(Cl)cc1C(=O)c1ccc[nH]1 | -4.39% (inactive) |  |
| N[C@@H](CO)C(=O)Nc1ccc(Cl)cc1C(=O)c1ccc[nH]1 | -12.7% (inactive) |  |
| CC(=O)Nc1ccc(Cl)cc1C(=O)c1ccc[nH]1 | -5.24% (inactive) |  |
| NCC(=O)Nc1ccc(Cl)cc1C(=O)c1ccc[nH]1 |  | inactive |
